We go through five compounds from PubChem BioAssay (EPA / NIEHS).

Structures are written as SMILES. Results filed as inconclusive are left out. Activity calls are given as the source filed them. Rule for the calls, unless noted: active = hit-call score of the fitted dose curve at least 0.9, where 1 is the maximum; inconclusive = response in the unintended direction; inactive = score below 0.9.

In general, AC50 refers to the concentration at which the activity in the assay is half-maximal.

Read-out in test [1]: sulfotransferase (SULT2A), SULT2A1 (gene 6822)
Briefly: CLD_SULT2A_24hr: CellzDirect (CLD) Gene Expression Assay for sulfotransferase (SULT2A) at 24 hours (AID 2283694). In outline: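 Primary human hepatocytes from two donor preparations were dosed daily with fresh solutions, vehicle 0.2% DMSO. At 24 h, lysates went to quantitative nuclease protection (qNPA) with S1 digestion and chemiluminescent readout. Cytotoxicity was annotated from phase-contrast morphology.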

Read-out in test [2]: ABC Transporter (ABCB1), ABCB1 (gene 5243)
Description: CLD_ABCB1_48hr: CellzDirect (CLD) Gene Expression Assay for ABC Transporter (ABCB1) at 48 hours (AID 2283695). As to the method: (§1) CLD_48hr is a cell-based, multiplexed-readout assay that uses hepatocyte, a human liver primary cell, with measurements taken at 48 hours after chemical dosing in a 96-well plate.CLD_ABCB1_48hr is one of 16 assay component(s) measured or calculated from the CLD_48hr assay. It is designed to make measurements of mRNA induction, a form of inducible reporter, as detected with chemiluminescence signals by Quantitative Nuclease Protection Assay (qNPA) technology.Data from the assay component CLD_ABCB1_48hr was analyzed at the endpoint, CLD_ABCB1_48hr, in the positive analysis fitting direction relative to DMSO as the negative control and baseline of activity. Using a type of inducible reporter, gain-of-signal activity can be used to understand changes in the reporter gene as they relate to the gene ABCB1. Furthermore, this assay endpoint can be referred to as a primary readout. To generalize the intended target to other relatable targets, this assay endpoint is annotated to the transporter intended target family, where subfamily is ABC transporter.
(§2) Human hepatocyte cultures were treated daily for two consecutive days with fresh dosing solutions containing appropriate concentrations of the 320 ToxCast chemicals (chemical identities were blinded to CellzDirect and other ToxCast collaborators), vehicle control (0.2% DMSO), and positive control inducers as summarized in Table 1. […] These replicate data, coupled with internal replicates designed within the blinded ToxCast chemical library, provided additional data to evaluate interindividual differences between hepatocyte preparations and their potential impact on chemical profiles.Cell morphology and integrity were evaluated using phase-contrast microscopy as an indicator of hepatocyte cell health (Tyson & Green, 1987). Cultures for each treatment group (i.e., media, vehicle [0.2% DMSO], positive control inducers [multiple concentrations], and the ToxCast chemicals [multiple concentrations]) were observed and cell morphology was assessed relative to vehicle control cultures at each harvest time point (0, 6, 24, or 48 h). […] Images were evaluated at the conclusion of the study to assess changes in cell integrity and account for the effects of chemical exposure on uncharacteristic changes in concentration-dependent gene expression profiles. […]

Read-out in test [3]: glucuronosyltransferase (UGT1A1), UGT1A1 (gene 54658)
Briefly: CLD_UGT1A1_24hr: CellzDirect (CLD) Gene Expression Assay for glucuronosyltransferase (UGT1A1) at 24 hours (AID 2283696). In outline: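 Primary human hepatocytes from two donor preparations were dosed (0.2% DMSO vehicle) and harvested at 24 h; UGT1A1 mRNA induction was quantified by chemiluminescent qNPA, fitted as gain relative to DMSO.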

Read-out in test [4]: Cytochrome P450 3A4 (Homo sapiens) (UniProt P08684)
Description: CLD_CYP3A4_48hr: CellzDirect (CLD) Gene Expression Assay for xenobiotic metabolism (CYP3A4) at 48 hours (AID 2283698). As to the method: as §1, with “plate.CLD_CYP3A4_48hr” for “plate.CLD_ABCB1_48hr”, “CLD_CYP3A4_48hr” for “CLD_ABCB1_48hr”, “CLD_CYP3A4_48hr,” for “CLD_ABCB1_48hr,”, “CYP3A4.” for “ABCB1.”, “cyp” for “transporter”, “xenobiotic metabolism.” for “ABC transporter.”
(§3) Human hepatocyte cultures were treated daily for two consecutive days with fresh dosing solutions containing appropriate concentrations of the 320 ToxCast chemicals (chemical identities were blinded to CellzDirect and other ToxCast collaborators), vehicle control (0.2% DMSO), and positive control inducers as summarized in Table 1. Due to the large number of treatment groups and chemicals examined, the ToxCast chemicals were divided into two groups (spanning two independent cultures of hepatocytes from separate donor preparations (Hu778: ToxCast plates 1 and 2; Hu776: ToxCast plates 3 and 4). Each preparation of human hepatocyte cultures was treated with respective vehicle control, medium only control, set of six positive controls/reference chemicals for the five hepatic receptor pathways, and a subset of eight of the ToxCast chemicals (indoxacarb, pyrithiobac-sodium, norflurazon, cyhalofop-butyl, methomyl, thiram, acetochlor, and propiconazole). These replicate data, coupled with internal replicates designed within the blinded ToxCast chemical library, provided additional data to evaluate interindividual differences between hepatocyte preparations and their potential impact on chemical profiles.Cell morphology and integrity were evaluated using phase-contrast microscopy as an indicator of hepatocyte cell health (Tyson & Green, 1987). Cultures for each treatment group (i.e., media, vehicle [0.2% DMSO], positive control inducers [multiple concentrations], and the ToxCast chemicals [multiple concentrations]) were observed and cell morphology was assessed relative to vehicle control cultures at each harvest time point (0, 6, 24, or 48 h). […] Images were evaluated at the conclusion of the study to assess changes in cell integrity and account for the effects of chemical exposure on uncharacteristic changes in concentration-dependent gene expression profiles. The results from these determinations of apparent cytotoxicity were annotated (yes/no) alongside the corresponding qNPA data for reference.At the conclusion of each treatment period, hepatocyte cultures (96-well) were washed with 1 volume of HBSS, lysed by addition of 25 ul ArrayPlate lysis buffer (HTG, Tucson, AZ), and 70 ul/well of Denaturation Oil, denatured by incubation at 95C for 10 min, and frozen at approximately -70C until analysis by nuclease protection assay (qNPA) (Roberts et al., 2007). […]

Read-out in test [5]: Cytochrome P450 2B6 (Homo sapiens) (UniProt P20813)
Description: CLD_CYP2B6_48hr: CellzDirect (CLD) Gene Expression Assay for xenobiotic metabolism (CYP2B6) at 48 hours (AID 2283699).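 Note: actives raise transcript level above DMSO so potency reflects induction.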 As to the method: as §1, with “plate.CLD_CYP2B6_48hr” for “plate.CLD_ABCB1_48hr”, “CLD_CYP2B6_48hr” for “CLD_ABCB1_48hr”, “CLD_CYP2B6_48hr,” for “CLD_ABCB1_48hr,”, “CYP2B6.” for “ABCB1.”, “cyp” for “transporter”, “xenobiotic metabolism.” for “ABC transporter.”
as §2

Read-out in test [6]: Cytochrome P450 2C19 (Homo sapiens) (UniProt P33261)
Briefly: CLD_CYP2C19_48hr: CellzDirect (CLD) Gene Expression Assay for xenobiotic metabolism (CYP2C19) at 48 hours (AID 2283700).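 Note: fitted upward so actives raise CYP2C19 mRNA above the 0.2% DMSO vehicle.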 The essentials: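 Primary human hepatocytes (two donor preparations) dosed daily for two days, harvested at 48 h; CYP2C19 mRNA induction measured by qNPA chemiluminescence. Gain-of-signal fitted relative to 0.2% DMSO vehicle as baseline.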

Read-out in test [7]: xenobiotic metabolism (CYP1A2), CYP1A2 (gene 1544)
Description: CLD_CYP1A2_48hr: CellzDirect (CLD) Gene Expression Assay for xenobiotic metabolism (CYP1A2) at 48 hours (AID 2283703). The method, then: as §1, with “plate.CLD_CYP1A2_48hr” for “plate.CLD_ABCB1_48hr”, “CLD_CYP1A2_48hr” for “CLD_ABCB1_48hr”, “CLD_CYP1A2_48hr,” for “CLD_ABCB1_48hr,”, “CYP1A2.” for “ABCB1.”, “cyp” for “transporter”, “xenobiotic metabolism.” for “ABC transporter.”
as §3

Test [8] is described as follows: CLD_ACTIN_48hr: CellzDirect (CLD) Gene Expression Assay for Baseline Control (Actin) at 48 hours (AID 2283702). The method, then:
(§4) CLD_48hr is a cell-based, multiplexed-readout assay that uses hepatocyte, a human liver primary cell, with measurements taken at 48 hours after chemical dosing in a 96-well plate.CLD_ACTIN_48hr is one of 16 assay component(s) measured or calculated from the CLD_48hr assay. It is designed to make measurements of mRNA induction, a form of inducible reporter, as detected with chemiluminescence signals by Quantitative Nuclease Protection Assay (qNPA) technology.Data from the assay component CLD_ACTIN_48hr was analyzed at the endpoint, CLD_ACTIN_48hr, in the positive analysis fitting direction relative to DMSO as the negative control and baseline of activity. […] Furthermore, this assay endpoint can be referred to as a secondary readout, because this assay has produced multiple assay endpoints where this one serves a background control function. […]
Human hepatocyte cultures were treated daily for two consecutive days with fresh dosing solutions containing appropriate concentrations of the 320 ToxCast chemicals (chemical identities were blinded to CellzDirect and other ToxCast collaborators), vehicle control (0.2% DMSO), and positive control inducers as summarized in Table 1. […] Images were evaluated at the conclusion of the study to assess changes in cell integrity and account for the effects of chemical exposure on uncharacteristic changes in concentration-dependent gene expression profiles. […]

Read-out in test [9]: ABC Transporter (ABCB11), ABCB11 (gene 8647)
Briefly: CLD_ABCB11_48hr: CellzDirect (CLD) Gene Expression Assay for ABC Transporter (ABCB11) at 48 hours (AID 2283697). The method, then: as §4, with “plate.CLD_ABCB11_48hr” for “plate.CLD_ACTIN_48hr”, “CLD_ABCB11_48hr” for “CLD_ACTIN_48hr”, “CLD_ABCB11_48hr,” for “CLD_ACTIN_48hr,”, “primary readout.” for “secondary readout, because this assay has produced multiple assay endpoints where this one serves a background control function.”
(§5) Human hepatocyte cultures were treated daily for two consecutive days with fresh dosing solutions containing appropriate concentrations of the 320 ToxCast chemicals (chemical identities were blinded to CellzDirect and other ToxCast collaborators), vehicle control (0.2% DMSO), and positive control inducers as summarized in Table 1. […] Cultures for each treatment group (i.e., media, vehicle [0.2% DMSO], positive control inducers [multiple concentrations], and the ToxCast chemicals [multiple concentrations]) were observed and cell morphology was assessed relative to vehicle control cultures at each harvest time point (0, 6, 24, or 48 h). […]

Read-out in test [10]: Cytochrome P450 2C9 (Homo sapiens) (UniProt P11712)
Description: CLD_CYP2C9_48hr: CellzDirect (CLD) Gene Expression Assay for xenobiotic metabolism (CYP2C9) at 48 hours (AID 2283701; active = hit-call score of the fitted dose curve at least 0.9, where 1 is the maximum; inactive = score below 0.9). The method, then: as §4, with “plate.CLD_CYP2C9_48hr” for “plate.CLD_ACTIN_48hr”, “CLD_CYP2C9_48hr” for “CLD_ACTIN_48hr”, “CLD_CYP2C9_48hr,” for “CLD_ACTIN_48hr,”, “primary readout.” for “secondary readout, because this assay has produced multiple assay endpoints where this one serves a background control function.”
as §5

Sequence of Cytochrome P450 3A4 (Homo sapiens) (P08684 whole entry, looked up): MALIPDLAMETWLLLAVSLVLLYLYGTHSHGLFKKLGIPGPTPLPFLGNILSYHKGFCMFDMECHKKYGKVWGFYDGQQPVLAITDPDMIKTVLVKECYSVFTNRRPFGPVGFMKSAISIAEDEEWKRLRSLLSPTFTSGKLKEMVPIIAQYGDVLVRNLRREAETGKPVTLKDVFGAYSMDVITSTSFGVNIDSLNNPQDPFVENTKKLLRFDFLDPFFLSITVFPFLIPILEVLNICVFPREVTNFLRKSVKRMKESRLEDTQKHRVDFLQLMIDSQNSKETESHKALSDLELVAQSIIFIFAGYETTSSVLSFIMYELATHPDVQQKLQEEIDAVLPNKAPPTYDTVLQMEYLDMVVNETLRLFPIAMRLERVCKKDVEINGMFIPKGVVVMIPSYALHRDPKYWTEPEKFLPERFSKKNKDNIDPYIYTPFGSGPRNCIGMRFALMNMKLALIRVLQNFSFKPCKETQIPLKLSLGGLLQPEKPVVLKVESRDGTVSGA
Sequence of Cytochrome P450 2C19 (Homo sapiens) (P33261 whole entry, looked up): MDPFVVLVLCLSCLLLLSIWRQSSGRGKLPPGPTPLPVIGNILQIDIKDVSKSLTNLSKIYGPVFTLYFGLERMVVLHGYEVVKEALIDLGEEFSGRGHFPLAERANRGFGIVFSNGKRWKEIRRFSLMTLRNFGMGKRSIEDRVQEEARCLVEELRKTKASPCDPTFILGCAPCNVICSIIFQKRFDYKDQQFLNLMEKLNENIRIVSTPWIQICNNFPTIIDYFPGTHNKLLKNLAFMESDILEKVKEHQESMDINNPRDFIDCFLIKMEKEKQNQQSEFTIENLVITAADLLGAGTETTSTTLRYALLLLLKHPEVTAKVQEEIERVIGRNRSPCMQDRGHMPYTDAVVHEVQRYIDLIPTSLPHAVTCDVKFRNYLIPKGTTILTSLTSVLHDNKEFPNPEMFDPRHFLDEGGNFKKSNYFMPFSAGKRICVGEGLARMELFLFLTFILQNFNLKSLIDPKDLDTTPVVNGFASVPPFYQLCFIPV

For `Cc1ccccc1CO[C@@H]1C[C@@]2(C(C)C)CC[C@]1(C)O2`, the outcome in test [1], in test [2] and in test [6] was inactive. Also, the AC50 in test [3] is 5.18 µM (active); in [4], 10.4 µM (active); in [5] it was 4.16 µM (active); in [7] it was 11.5 µM (active).

Regarding `CCNc1nc(NC(C)C)nc(SC)n1`, the call in test [1], in [2], in test [3], in test [8] and in test [7] was inactive. Moreover, the AC50 in test [4] is 5.88 µM (active); in test [5] it was 1.9 µM (active).

As for `CN(C)c1nc(=O)n(C2CCCCC2)c(=O)n1C`, the outcome in test [1], in [3], in test [9], in test [4], in test [8] and in test [7] was inactive.

Consider `CCC(C)(CC)c1cc(NC(=O)c2c(OC)cccc2OC)on1`, for which the result in test [1], in test [2], in [3] and in test [10] was inactive. In addition, the AC50 is 0.126 µM (active) in test [4], 0.26 µM (active) in test [5] and 4.25 µM (active) in [7].

For the compound `CCSC(=O)N(CC)C1CCCCC1`, the compound was called inactive in test [2], in test [3], in [9], in test [6], in test [10] and in [7]. The AC50 is 0.000988 µM (active) in test [4] and 0.000515 µM (active) in [5].
